Rows were chosen to be rich in hits. Some 3.4% of all compounds tested hit in one or more screens of this group.
Gli-Sufu antag = Gli-Sufu pathway antagonism. Sufu-KO-LIGHT fibroblasts, Gli luciferase reporter luminescence. inhibition, % at 5 µM. 0.74% of 340,000 active;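 active means inhibition above about 55%, limit read from the data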;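 further: 0% = DMSO-treated cells and 100% = wells with medium but no cells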
SMARCA2 activ = SMARCA2 function activation, primary screen; MG213 cells, MMTV-luciferase reporter, dexamethasone, overnight; activation, % at 9.1 µM; 1% of 370,000 active; AID 652017; in the data active means activation above about 7.8%;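 further: 0% = vehicle wells and 100% = reference activator wells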
GalR3 antagonist = antagonists of human GalR3. O60755. HEK293 GalR3-CNG cAMP membrane potential fluorescence; galR3 body fused to GalR1 C-terminus. inhibition, % at 3 µM. 0.44% of 360,000 active;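 active means inhibition above the screen-wide average plus 3 SD, cut at about 13% in these data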;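 further: forskolin and galanin both at EC90 stimulate the cells; cAMP rise reported by CNG channel membrane potential dye signal; 0% = forskolin plus galanin with DMSO and 100% = forskolin alone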
Target sequence (O60755 1-299 limits assumed): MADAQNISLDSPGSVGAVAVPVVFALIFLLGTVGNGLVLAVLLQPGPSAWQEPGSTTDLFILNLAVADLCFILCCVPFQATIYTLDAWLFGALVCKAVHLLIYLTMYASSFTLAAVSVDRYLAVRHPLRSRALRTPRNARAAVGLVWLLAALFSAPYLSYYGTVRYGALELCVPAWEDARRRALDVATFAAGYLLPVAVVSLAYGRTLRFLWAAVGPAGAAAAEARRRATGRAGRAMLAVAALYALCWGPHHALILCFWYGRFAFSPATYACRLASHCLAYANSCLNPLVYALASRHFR
COUP-TFII inh = NR2F2 (human) inhibition, primary screen. 0.7% of 370,000 active. HEK293T NGFI-A luciferase reporter, luminescence. inhibition, % at 8.6 µM. P24468;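 active means inhibition above a per-plate cutoff, mean inhibition of test wells between control levels plus 3 SD, cut at about 38% in these data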;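 further: cells cotransfected with COUP-TFII expression vector driving the NGFI-A reporter; 0% = median of COUP-TF2 test wells and 100% = reporter-only cells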
FXN GAA850 act = frataxin GAA850 promoter activation; AID 540364; activation, % at 6 µM; 0.56% of 360,000 active; HEK293 lucGAA850 FXN promoter luciferase reporter, 24 h; percent of 10 µM SAHA response;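 active means activation above the average of all compounds screened plus 3 SD, cutoff fixed separately per campaign, cut at about 7.5% in these data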;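 further: 0% = DMSO wells and 100% = 10 µM SAHA wells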
H9c2 protect = modulators protecting cardiomyocytes from myocardial damage; 0.63% of 360,000 active; H9c2 cardiomyocytes, H2O2 injury protection, ATPLite, 2 h; AID 588492; protection from H2O2 cell death, % at 20 µM;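 active means compounds giving at least 50% protection of heart cells from peroxide-induced death in the single-dose screen, raw or plate-pattern-corrected value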;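 further: 0% = DMSO wells with peroxide and 100% = DMSO wells without peroxide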
Gal4-VP16 ctr = VP16 inhibition counter-screen for COUP-TFII; HEK293 Gal4-VP16 luciferase reporter, luminescence; inhibition, % at 8.5 µM; AID 687007; shares compounds with COUP-TFII inh; 25% of 2,500 active; in the data active means inhibition above about 13%
NR2F2 inh conf = COUP-TFII (NR2F2) inhibition, confirmation assay; shares compounds with COUP-TFII inh; 45% of 2,500 active; HEK293 NGFI-A luciferase reporter, luminescence; inhibition, % at 8.5 µM;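 active means mean inhibition over three repeats above a set limit taken from the earlier primary screen, cut at about 38% in these data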;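 further: 100% = cells given the luciferase reporter alone without the COUP-TF2 vector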
Active calls of the source: *; / = no result shown.

SMILES	Gli-Sufu antag	SMARCA2 activ	GalR3 antagonist	COUP-TFII inh	FXN GAA850 act	H9c2 protect	Gal4-VP16 ctr	NR2F2 inh conf
CC(=O)Nc1sc2c(c1-c1nc3ccccc3s1)CCCN(C(C)C)C2	/	/	/	45*	/	/	-9	-70
Cc1oc2cc(O)cc(C)c2c(=O)c1-c1cnn(-c2ccccc2)c1	4	1	0	6	0	11	/	/
COc1ccc2cc3cc(C(=O)Nc4cc(OC)c(OC)c(OC)c4)oc3nc2c1	11	-4	-5	50*	-8	58*	-6	19
Cc1cc(=O)n2c3c(c4c(cc13)c(CN(C)C)cc(=O)n4C)OC2	-2	-12	-6	78*	-3	4	-7	-1
Cc1c(NC(=S)SCc2ccccc2)c(=O)n(-c2ccccc2)n1C	4	0	-7	-1	0	4	/	/
O=C(N/N=C/C=C\c1ccccc1[N+](=O)[O-])c1ccco1	8	2	-3	-3	-1	4	/	/
Oc1cccc2cc(Nc3ccccc3)cnc12	/	-7	-4	55*	-8	17	-9	46*
CC(C)(C)c1ccc(C(=O)N2CCCCCC2=O)cc1	43	-10	-2	86*	-12	-8	81*	76*
COC(=O)[C@H](C)NC(=O)Nc1ccc(S(N)(=O)=O)cc1	0	-3	-6	-6	-1	0	/	/
Cc1ccccc1NC(=O)c1ccc(Cl)c(NC(=O)c2cccnc2)c1	/	0	-6	-9	/	/	/	/
C=C(C(=O)c1ccccc1)C(C)C(=C)C(=O)c1ccccc1	32	-4	-1	58*	-13	-16	47*	87*
CC(C)[C@@H]1NC(=O)[C@@H]2CSCCS(=O)(=O)N2C1=O	/	4	0	5	/	/	/	/
O=C(CCCc1nc(-c2ccc(Cl)cc2)no1)Nc1cccnc1	5	-2	-5	41*	-7	-10	0	22
CC(C)(C)c1ccc(OCCn2nc(C(=O)O)c3ccccc3c2=O)cc1	-4	2	-10	16	2	1	/	/
CCC(C)(C)c1ccc(OCCCC[n+]2cccc(C)c2)c(C(C)(C)CC)c1	87*	-14	1	62*	-2	-10	3	38*
CCOC(=O)Nc1ccc2c(c1)N(C(=O)OC)c1ccccc1CC2	-3	1	-4	-8	-1	3	/	/
COc1ccc([C@H]2CC(=O)C[C@@H](CCn3cc(-c4ccccc4)nn3)O2)cc1	/	0	-3	-4	/	/	/	/
O=C(CN1C(=O)NC2(CCc3ccccc32)C1=O)c1ccc(Cl)cc1 (centres undefined)	4	0	1	13	1	-5	/	/
Cc1csc(SCC(=O)c2cc(C)n(Cc3cccs3)c2C)n1	13	-6	-5	67*	-11	-38	37*	80*
O=C(CSc1nc2sc3c(c2c(=O)n1-c1ccc(Cl)cc1)CCC3)Nc1ccc(C(=O)O)cc1	/	-2	/	24	/	/	/	/
Cc1cc(C)cc(C(=O)OCCN2CCN(C3CN(Cc4cn(Cc5ccccc5F)nn4)S(=O)(=O)C3)CC2)c1 (centres undefined)	/	-3	/	49*	/	/	-7	6
CCOc1ccc(N(CC(=O)NC2CCCCC2)C(=O)CSc2nnc(COc3ccccc3)o2)cc1	4	-5	-4	-13	-2	-4	/	/
CCOC(=O)c1c(NC(=O)C(=O)N/N=C/c2ccccc2OC)sc2c1CCCCC2	-3	-1	-1	22	0	8	/	/
CN(C)c1ccc(C=c2c3ccccc3n3c2cc(-c2ccccc2)[n+]3C)cc1	86*	-11	9	82*	-7	-20	21*	94*
C(=Cc1cnc2ccccc2n1)c1ccc2c(c1)OCO2	/	-5	-3	52*	-14	-27	65*	79*
SMILES	Gli-Sufu antag	SMARCA2 activ	GalR3 antagonist	COUP-TFII inh	FXN GAA850 act	H9c2 protect	Gal4-VP16 ctr	NR2F2 inh conf
O=C(NCCCn1ccnc1)c1sc2cc([N+](=O)[O-])ccc2c1Cl	/	2	-6	-6	2	-8	/	/
Nc1ccc(Br)cc1C(=O)O	5	-5	-4	45*	-2	-1	54*	35
O=C(CCCN1C(=O)/C(=C/c2ccccc2Cl)SC1=S)NNC(=O)c1cccnc1	-17	-14	3	54*	-5	-5	3	16
COCCNc1nc(NCc2ccc(C(C)C)cc2)c2sccc2n1	/	-3	-9	38*	0	-26	1	22
CC(=O)Nc1nc2ccccc2n1Cc1ccccc1	2	-2	-1	2	3	19	/	/
Cc1onc(-c2ccccc2)c1C(=O)NC(=S)NNC(=O)c1ccc(O)cc1O	14	-6	-9	50*	-6	51*	15*	54*
Cc1ccc(NC(=O)c2ccc(Nc3c([N+](=O)[O-])cc([N+](=O)[O-])cc3[N+](=O)[O-])cc2)cc1	-7	-11	-5	70*	-4	-28	3	47*
Cc1cccc(N2CC(C(=O)Nc3cccc(S(=O)(=O)N4CCCCC4)c3)CC2=O)c1C (centres undefined)	3	-6	-6	47*	-1	-15	3	14
O=C(NO)c1ccc(OC(F)F)cc1	5	-3	0	45*	3	8	-11	36
COc1ccc(CN[C@@H]2CC[C@@]34CCCN3C(=O)CCC[C@H]4C2)cc1	/	/	/	-3	/	/	/	/
Cc1cccc(S(=O)(=O)N2CCC[C@H]2C(=O)N2CCC[C@@H]2C(=O)NCc2ccccc2)c1	/	-1	-5	0	/	/	/	/
COc1cccc(OCc2cc(C(=O)N3CCC(c4ccncc4)CC3)no2)c1	-18	-3	-2	49*	3	-15	-2	31
CC(=O)c1c(C)oc2ccc(N(C(C)=O)S(=O)(=O)c3cccc4cccnc34)cc12	46	-6	-5	38*	-2	1	1	29
Cn1c(=O)c2c(nc(NCc3ccc4c(c3)OCO4)n2Cc2ccccc2Cl)n(C)c1=O	18	-1	-2	3	2	1	/	/
O=C(CCCN1C(=O)/C(=C/c2ccccc2Cl)SC1=S)NNC(=O)c1ccccc1	6	-11	-3	64*	-17	-5	28*	38*
O=C1CSc2ccc(C(=O)Nc3cccc(S(=O)(=O)Nc4ccc(Br)cc4)c3)cc2N1	42	-4	-3	75*	-1	-30	0	32
NS(=O)(=O)c1cccc(NS(=O)(=O)c2cccc(C(F)(F)F)c2)c1	10	-3	5	43*	-1	4	3	3
Cc1ccc(SCCn2nc(C(=O)O)c3ccccc3c2=O)cc1	2	1	10	11	4	24	/	/
